MEKK3 PB1 HTS: raises or lowers MEK5 binding to the human MEKK3 PB1 domain. Q99759. bead-based flow cytometry, Alexa488-MEK5 binding to MEKK3; actives lie on both sides; 0 = blocked by unlabeled MEK5, 100 = vehicle. binding response (% of control), % at 10 µM. 290,000 tested, 1.4% active;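 active = binding response more than 3 SD above or below the average of its plate-row segment, actives on both sides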;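 note: Alexa488 bead fluorescence after subtracting the streptavidin-only scavenger bead signal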
Mot1-301 SUMO: inhibitors of SUMOylation pathway: yeast Mot1-301 growth rescue | S. cerevisiae Mot1-301 growth rescue, ATP luminescence, 38.5C; percent above DMSO median, 100 means doubled | growth rescue, % at 18.8 µM | 320,000 tested, 1% active;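 active = every valid replicate shows activation above 250% relative to neutral control wells; inactive = the rest, any valid replicate at or below 250%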;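 note: OY570 slx delta 5 strain wells were the positive control but not used for scaling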
MEKK2 mut-MEK5: signal of MEK5 binding to mutant human MEKK2 PB1 domain; bead flow cytometry, Alexa488-MEK5 binding to MEKK2 mutant; percent response, % at 10 µM; 290,000 tested, 0.35% active; in the data active = percent response above about 24%, passing the limit was not always enough
MEKK2wt PB1 HTS: raises or lowers MEK5 binding to wildtype human MEKK2 PB1 domain | AID 1531 | bead flow cytometry, Alexa488-MEK5 binding to MEKK2 WT; actives lie on both sides | binding response (% of control), % at 10 µM | 290,000 tested, 1.1% active; in the data active = binding response below about 67% or above about 130%
CHT PAM: human CHT allosteric activation; Q9GZV3; CHT-expressing cells, membrane potential dye, choline EC20; hits give high values; LV-AA mutant CHT in HEK293 cells; B-score at 10 µM; 310,000 tested, 0.49% active; AID 488977;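 active = initial fluorescence not abnormally high and integrated response B-score, plate-corrected, over 3 SD above library mean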
Target sequence (Q9GZV3 whole entry, looked up): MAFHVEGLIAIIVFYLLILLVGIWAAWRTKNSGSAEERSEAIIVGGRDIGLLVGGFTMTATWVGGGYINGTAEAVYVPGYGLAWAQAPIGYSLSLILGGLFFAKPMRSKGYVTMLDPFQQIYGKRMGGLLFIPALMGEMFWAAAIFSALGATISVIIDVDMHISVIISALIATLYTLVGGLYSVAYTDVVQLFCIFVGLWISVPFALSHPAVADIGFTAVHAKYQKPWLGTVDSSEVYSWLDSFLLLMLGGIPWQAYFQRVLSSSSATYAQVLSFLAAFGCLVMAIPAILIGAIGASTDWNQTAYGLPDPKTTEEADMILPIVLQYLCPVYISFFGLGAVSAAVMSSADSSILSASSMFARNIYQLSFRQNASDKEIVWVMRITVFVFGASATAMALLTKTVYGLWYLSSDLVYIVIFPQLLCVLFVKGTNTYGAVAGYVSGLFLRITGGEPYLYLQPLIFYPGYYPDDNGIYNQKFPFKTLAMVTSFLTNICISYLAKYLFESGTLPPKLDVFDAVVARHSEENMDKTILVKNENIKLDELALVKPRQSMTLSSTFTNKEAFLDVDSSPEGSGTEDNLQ
CHT inh: inhibits the human high affinity choline transporter | Q9GZV3 | CHT-expressing cells, membrane potential dye, choline response; hits give low values | B-score at 10 µM | 310,000 tested, 0.86% active | AID 488975;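 active = B-score over 3 SD under the library average, and starting fluorescence ratio not unusually high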;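 note: choline stimulus applied at its EC90 after an EC20 pre-addition; B-score computed on integrated fluorescence ratio after choline addition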
The depositor's hits bear a star; i = inactive; / = no result shown. An excerpt weighted towards active compounds, which were near 4.1% of everything screened.

SMILES	MEKK3 PB1 HTS	Mot1-301 SUMO	MEKK2 mut-MEK5	MEKK2wt PB1 HTS	CHT PAM	CHT inh
CCOc1cc(Cl)c(S(=O)(=O)NCCCn2ccnc2)cc1Cl	107	356*	2	109	i	i
COc1ccc(C(=O)Nc2cc(C)on2)cc1S(=O)(=O)N1CC(c2ccccc2)CC1=O (centres undefined)	104	-6	2	102	i	i
C#CCOCCOCCOCCNc1nc(N2CCN(C(=O)CCCCCCCCCCNC(=O)[C@H]([C@@H](C)CC)n3cc(CCCCN=C(N)N)nn3)CC2)nc(N2CCN(C(=O)CCCCCCCCCCNC(=O)[C@H](CCCCN)n3cc(C)nn3)CC2)n1	/	204	/	/	6.3*	i
CCOc1ccccc1C(=O)NC(C(=O)Nc1cccc(S(N)(=O)=O)c1)C(C)C (centres undefined)	94	5	-8	96	i	i
O=C(Nc1cccc(C(F)(F)F)c1)c1csc(-c2ccncc2)n1	103	591	2	98	i	i
O=C(NC1CCCC1)C1CC(=O)N(c2ccccc2)C1 (centres undefined)	99	356*	-2	98	i	i
COc1ccc(NC(=O)CSc2nnc3ccc(-c4cccnc4)nn23)cc1OC	/	5	/	/	i	i
Cc1cccc(S(=O)(=O)c2c(C)cc(C)[nH]c2=O)c1	100	284	0	104	i	i
Cc1cccc(N2CCN(C(=O)CCN3C(=S)NC(C)(C)CC3C)CC2)c1C (centres undefined)	57	614*	-11	68	i	i
CC(C)C(=O)N1CCC2(CC1)Oc1ccc(Cl)cc1C(=O)C21CC(c2ccc(Cl)cc2)=NO1 (centres undefined)	106	-26	5	104	i	i
Cc1cccc(N2CCN(c3ccc(N4C(=O)CCCC4=O)cc3[N+](=O)[O-])CC2C)c1 (centres undefined)	104	415*	-1	103	i	i
CCCS(=O)(=O)N1CCCC(C(=O)NCCCN(C)c2ccccc2)C1 (centres undefined)	98	-6	4	100	i	i
Cc1ccc(S(=O)(=O)/N=C2/NC(=O)/C(=C/c3ccncc3)S2)cc1	88	15	-1	95	i	-5.3*
NC(=O)c1ccc(NS(=O)(=O)c2ccc3ccccc3c2)cc1	100	0	11	100	i	i
CC(C)c1ccc(-c2csc3ncnc(N4CCN(C)CC4)c23)cc1	102	12	6	106	i	-11*
O=[N+]([O-])c1ccc(N/N=C/c2ccc[nH]2)cc1	83	117	5	-1.0*	i	i
CCOC(=O)/C(=N\Nc1ccc(Br)cc1)N1CC(C)OC(C)C1 (centres undefined)	95	428*	1	96	i	i
Cc1cc(C)c[n+](CC(=O)c2cc3ccccc3oc2=O)c1	107	-2	7	105	i	i
CCN(CC)CCCn1c2c(c(SCC(=O)Nc3cccc4ccccc34)nc1=O)CCC2	/	4	/	/	i	i
Cc1ccc(NC(=O)CSCC(=O)Nc2cc(Cl)ccc2N2CCN(C)CC2)cc1	/	-11	/	/	i	i
O=C(Nc1c(F)c(F)c(F)c(F)c1F)NC1CCCCC1	103	699*	1	99	i	i
Cc1cc(C)c(C)c(S(=O)(=O)NC(C(=O)NCCc2ccco2)C(C)C)c1C (centres undefined)	/	-21	/	/	/	/
CN(C)c1ccc(C(c2ccc(N(C)C)cc2)c2ccc([N+](=O)[O-])cc2)cc1	107	17	2	103	i	i
O=C(c1ccco1)N1N=C(c2ccc3nccnc3c2)CC1c1ccccc1 (centres undefined)	98	541*	-4	95	i	i
NC(=O)C1CCN(C(=O)OCc2ccccc2)CC1	90	5	-4	97	i	i
O=Cc1cnc(N2CCN(c3ccccc3)CC2)s1	101	19	5	105	i	i
Cc1ccc(C2c3c(C)nn(-c4ccc([N+](=O)[O-])cc4)c3N=C3C(=O)Nc4ccccc4N32)cc1 (centres undefined)	106	-7	-7	84	i	-6.3*
O=C(CSc1nnnn1-c1cccc(F)c1)NC1CCCCC1	/	51	/	/	/	/
